In the library only some 7.5% were active in any assay of this set; here they are far more common.
Luc counter – counter-screen: inhibitors of Kinase-Glo firefly luciferase | Q27757 | Kinase-Glo luciferase, ATP luminescence, 8 min | Potency, µM (series often up to 38.3 µM), for inactives: at the highest dose activity change, negative = inhibition, hits mostly inhibitors | 200,000 tested, 0.28% active; also: % is scaled to controls: 0 for no effect and ±100 for the full control effect; nearly all actives have a fitted effect of over 60% in size
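Luminescence was the read-out, taken after 8-minute incubation at ambient temperature. Luciferase turned over luciferin with 10 uM ATP in imidazole pH 7.2 buffer containing KCl, MgCl2, Tween 20 and BSA.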
NPC1 promoter act – activates the NPC1 promoter; 320,000 tested, 2.4% active; Huh7 NPC1 promoter luciferase reporter, 24 h; Potency, µM (top dose mostly 9.22 µM), inactives show at the highest dose activation, actives largely listed as activators; AID 485313; also: % of control where 0% means no effect; nearly all actives have a fitted effect of over 60% in size
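Stable NPC1-promoter luciferase Huh7 line; cpd (DMSO) 24 h, 37 °C, 5% CO2; Amplite luciferase reagent 10 min RT; luminescence readout. qHTS format.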
SMN2 splice enh – enhancers of SMN2 splice variant expression. Potency, µM (doses to about 46.1 µM), for the others: at the highest dose activity change, positive = activation, hits mostly activators. 210,000 tested, 2.8% active. HEK293 SMN2-luciferase splicing reporter, luminescence, 30-36 h; also: % of control where 0% means no effect; nearly all actives have a fitted effect of over 55% in size
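qHTS luciferase splicing reporter: luminescence rises when SMN2 exon 7 is included in transfected HEK293 cells. Compound exposure lasted 30-36 h at 37C, with 4.5 mM final sodium butyrate as control, followed by a ONE-Glo read.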
ELG1 genotoxic – induces genotoxicity in HEK293T cells with luciferase-tagged ELG1; 330,000 tested, 1.3% active; HEK293T ELG1-luciferase reporter, luminescence, 16 h; Potency, µM (top dose mostly 46 µM), for inactives: at the top dose activity change, positive = activation, hits mostly activators; AID 504466; also: % of control where 0% means no effect; nearly all actives have a fitted effect of over 60% in size
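Luminescence read-out: rising ELG1-luciferase signal, reflecting elevated ELG1 protein under genetic stress, flags genotoxic compounds. Cells were treated for 16 hr at 37 °C before ONE-Glo detection.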
FLuc counter – counter-screen for miR-21 project: firefly luciferase inhibitors or activators | P08659 | purified FLuc, Km substrates, luminescence inhibition | Potency, µM (titrated, usually from 57.5 µM), inactives show at the highest dose activity change, negative = inhibition, hits mostly inhibitors | 360,000 tested, 6.9% active;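 also: plate controls were vehicle for no effect and reference inhibitor for full effect; nearly all actives have a fitted effect of over 55% in size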
Target sequence (P08659 whole entry, looked up): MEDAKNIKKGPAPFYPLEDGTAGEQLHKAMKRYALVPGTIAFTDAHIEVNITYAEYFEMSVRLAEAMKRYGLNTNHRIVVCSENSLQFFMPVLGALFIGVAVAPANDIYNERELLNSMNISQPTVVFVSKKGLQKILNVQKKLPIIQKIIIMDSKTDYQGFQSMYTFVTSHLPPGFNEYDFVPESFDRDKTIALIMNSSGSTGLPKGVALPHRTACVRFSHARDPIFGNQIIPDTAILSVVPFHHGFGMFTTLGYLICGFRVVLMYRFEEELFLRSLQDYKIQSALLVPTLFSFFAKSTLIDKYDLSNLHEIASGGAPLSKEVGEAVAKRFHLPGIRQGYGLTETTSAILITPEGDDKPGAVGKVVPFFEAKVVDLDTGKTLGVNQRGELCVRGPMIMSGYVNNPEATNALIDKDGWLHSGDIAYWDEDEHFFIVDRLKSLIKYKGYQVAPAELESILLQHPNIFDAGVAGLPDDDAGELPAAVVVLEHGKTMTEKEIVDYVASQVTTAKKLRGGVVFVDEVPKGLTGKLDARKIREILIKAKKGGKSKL
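Purified P. pyralis luciferase (10nM final) with 10uM D-luciferin and 10uM ATP (Km levels) in 50mM Tris acetate pH 7.5, 10mM Mg acetate, 0.01% Tween-20, 0.05% BSA; qHTS 6-point titration, ~60 µM downward; luminescence read.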
Rab9 prom act – activates the Rab9 promoter. Huh7 Rab9 promoter-luciferase reporter, luminescence, 24 h. Potency, µM (doses to about 9.22 µM), for inactives: top-dose activation, negative = inhibition, actives largely listed as activators. 320,000 tested, 2.8% active. AID 485297; also: % of control where 0% means no effect; nearly all actives have a fitted effect of over 60% in size
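Luminescence read-out: Huh7 cells stably expressing Rab9-luciferase, treated 24 h with compound at 37 °C, then lysed with luciferase reagent for 10 min at ambient before reading.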
An asterisk follows results filed as active; [ ] = remark or other dose. Calls follow the shape of the dose curve; as a rule, active = well fitted curve in the direction sought with a large enough effect; inconclusive = small, poorly fitted or top-dose-only effect, or another doubt; inactive = no such curve, though single readings can be large; an effect the other way counts as inactive or inconclusive. Potency is read from the fitted curve at half-maximal effect.

Cc1ccc(S(=O)(=O)c2nnn3c2nc(NCc2ccc(F)cc2)c2sccc23)cc1C was read as FLuc counter -11%.
N#C/C(=C\c1ccc(-c2ccc(Cl)c(C(=O)O)c2)o1)c1nc2ccccc2[nH]1 was read as NPC1 promoter act 8%, SMN2 splice enh 2%, FLuc counter 6µM* and Rab9 prom act 15%.
Screening COCCNC(=S)NC(=O)c1ccc(C(C)(C)C)cc1 returned Luc counter -8%, NPC1 promoter act 24%, SMN2 splice enh inconclusive, ELG1 genotoxic inconclusive, FLuc counter 13µM* and Rab9 prom act inconclusive.
CCc1ccc(NC(=O)c2cc(C)no2)cc1 was read as NPC1 promoter act inconclusive, ELG1 genotoxic inconclusive, FLuc counter 12µM* and Rab9 prom act inconclusive.
For Cn1nccc1C(=O)Nc1sc2c(c1C#N)CCCC2 the results were NPC1 promoter act 12%, ELG1 genotoxic 11%, FLuc counter inconclusive and Rab9 prom act 6%.
NNC(=O)c1cc2c(s1)CCCCCC2 was read as Luc counter -3%, NPC1 promoter act -3%, SMN2 splice enh -8%, ELG1 genotoxic -2%, FLuc counter inconclusive and Rab9 prom act 8%.
O=C(NC1CC(=O)N(c2ccc(F)cc2)C1)c1ccco1 (stereo not drawn) was read as FLuc counter -3%.
CN(C)c1ccc(/C=C(\C#N)C(=O)c2ccccc2)cc1 was read as NPC1 promoter act -3%, ELG1 genotoxic 7%, FLuc counter 0.43µM* and Rab9 prom act 0%.
`Cc1cccc2c1-c1sc(C(=O)NCCCN3CCN(c4cccc(Cl)c4)CC3)cc1CO2` gave SMN2 splice enh -1% and FLuc counter -5%.
O=C(O)COc1ccc2occ(C(=O)c3ccccc3)c2c1 was read as Luc counter -5%, NPC1 promoter act -3%, SMN2 splice enh 9%, ELG1 genotoxic -1%, FLuc counter inconclusive and Rab9 prom act -8%.
O=C(CCC(=O)c1ccc(Oc2ccccc2)cc1)Nc1cccc(Cl)c1 was read as Luc counter 0%, NPC1 promoter act 0%, SMN2 splice enh 0%, ELG1 genotoxic 1%, FLuc counter 1% and Rab9 prom act -1%.
Screening COc1cc(C(=O)Nc2ccc(Cl)c(C(F)(F)F)c2)cc(OC)c1OC returned Luc counter -2%, NPC1 promoter act 0%, SMN2 splice enh -8%[1.84 µM], ELG1 genotoxic 2%, FLuc counter 21µM* and Rab9 prom act 9%.
For COc1ccc(S(=O)(=O)Nc2cc3c(cc2NCc2ccccc2)n(C)c(=O)n3C)cc1 the results were SMN2 splice enh 10µM* and FLuc counter 24µM*.
For Cc1ccccc1C(=O)NNC(=O)CSc1nc(-c2ccccc2)cc(=O)[nH]1 the results were Luc counter -2%, NPC1 promoter act 11%, SMN2 splice enh 5%, ELG1 genotoxic 6%, FLuc counter 11µM* and Rab9 prom act 20%.
Screening CCSc1ncc(Cl)c(C(=O)N(Cc2ccccc2)c2ccc(OC)cc2)n1 returned SMN2 splice enh -48% and FLuc counter -9%.
Cc1cc(C(=O)Nc2nnc(C3CCCCC3)s2)cs1 was read as Luc counter -3%, NPC1 promoter act inconclusive, SMN2 splice enh 13%, ELG1 genotoxic inconclusive, FLuc counter -7%[2.3 µM] and Rab9 prom act 1.6µM*.
For CC(C)N(Cc1ccccc1)CC(O)COc1ccc(S(=O)(=O)N2CCOCC2)cc1Cl (stereo not drawn) the results were Luc counter 0%, NPC1 promoter act -3%, SMN2 splice enh -9%, ELG1 genotoxic -8%, FLuc counter -2% and Rab9 prom act -2%.
Screening CCCNC(=O)C1CCC(Cn2c(=O)c3sccc3n(CC(=O)NCc3cccc(OC)c3OC)c2=O)CC1 (stereo not drawn) returned SMN2 splice enh -2% and FLuc counter -3%.
For C=Cc1ccc(CSc2nc(-c3ccc(OC)cc3)nc3c2Cc2c(CO)cnc(C)c2O3)cc1 the results were FLuc counter 0%.
`O=C(O)Cc1sc(N/N=C\c2ccncc2)nc1-c1ccccc1` gave NPC1 promoter act -5%, ELG1 genotoxic -1%, FLuc counter 15µM* and Rab9 prom act -5%.
CN1CCN(/N=C/c2ccc(Cl)c(Cl)c2)CC1 was read as Luc counter -1%, NPC1 promoter act inconclusive, SMN2 splice enh 13µM*, ELG1 genotoxic inconclusive, FLuc counter 19µM* and Rab9 prom act inconclusive.
`CN(C)c1ccc(/C=C/C(=O)c2cccnc2)cc1` gave NPC1 promoter act -3%, ELG1 genotoxic 0%, FLuc counter 3µM* and Rab9 prom act -1%.
Screening COc1cc(/C=N/NC(=O)c2cccnc2)cc2c1OCO2 returned NPC1 promoter act -1%, ELG1 genotoxic 1%, FLuc counter -4% and Rab9 prom act 6%.
Screening O=C(CSc1nc2c([nH]c3ccccc32)c(=O)n1-c1ccccc1)N1CCCC1 returned FLuc counter 1%.
CC(C)c1ccc(NC(=O)NN2CCOCC2)cc1 was read as Luc counter -2%, NPC1 promoter act 3.2µM*, SMN2 splice enh 13µM*, ELG1 genotoxic 16µM*, FLuc counter 27µM* and Rab9 prom act 3.5µM*.
CC(C)[C@@H](N)C(=O)N/N=C/c1ccc2ncccc2c1 was read as NPC1 promoter act 2%, ELG1 genotoxic -1%, FLuc counter inconclusive and Rab9 prom act -1%.
For CCC(=O)/C=C1/Sc2ccc(OC)cc2N1CCO the results were Luc counter -4%, NPC1 promoter act -1%, ELG1 genotoxic 0%, FLuc counter -4% and Rab9 prom act -16%.

Source: PubChem BioAssay
